Reference: PMC5540273 (PLoS ONE, 2017)

Experiments:
Conditions in all cases: concentration: 1 μM, replicates: in singlicate; n = 1
ULK3 = system: ULK3
VEGFR2 = system: T1, VEGFR2
T1 construct: gene KDR

VPS34 = system: T2, VPS34
T2 construct: gene PIK3C3

VRK2 = system: VRK2
WEE1 = system: WEE1
WEE2 = system: WEE2
WNK1 = system: WNK1
WNK2 = system: WNK2
WNK3 = system: WNK3
WNK4 = system: WNK4
YANK1 = system: T3, YANK1
T3 construct: gene STK32A

YANK2 = system: T4, YANK2
T4 construct: gene STK32B

YANK3 = system: T5, YANK3
T5 construct: gene STK32C

YES = system: T6, YES
T6 construct: gene YES1

YSK1 = system: T7, YSK1
T7 construct: gene STK25

YSK4 = system: T8, YSK4
T8 construct: gene MAP3K19

ZAK = system: ZAK
ZAP70 = system: ZAP70
p38-alpha = system: T9, p38-alpha
T9 construct: gene MAPK14

p38-beta = system: T10, p38-beta
T10 construct: gene MAPK11
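Note: KINOMEscan kinase panel screen.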

Structure (SMILES)	%Inh (ULK3) [%]	%Inh (VEGFR2) [%]	%Inh (VPS34) [%]	%Inh (VRK2) [%]	%Inh (WEE1) [%]	%Inh (WEE2) [%]	%Inh (WNK1) [%]	%Inh (WNK2) [%]	%Inh (WNK3) [%]	%Inh (WNK4) [%]	%Inh (YANK1) [%]	%Inh (YANK2) [%]	%Inh (YANK3) [%]	%Inh (YES) [%]	%Inh (YSK1) [%]	%Inh (YSK4) [%]	%Inh (ZAK) [%]	%Inh (ZAP70) [%]	%Inh (p38-alpha) [%]	%Inh (p38-beta) [%]
COc1cc(Nc2nccc(N3CCC(NC(=O)C(C)c4ccc(Cl)cc4)C3)n2)cc(OC)c1OC (stereo not drawn) [GSK1379757]	42	0	0	0	30	0	9	0	15	10	0	0	0	5	6	29	0	0	10	0
CC(C)(C)c1ccc(C(=O)Nc2cn3cc(-c4ccccc4)ccc3n2)cc1	12	0	0	1	6	0	0	0	0	16	0	0	0	2	0	21	14	0	0	11
Cc1nnc(-c2ccc3ncn(-c4ccc(S(C)=O)cc4)c3c2)o1 (stereo not drawn)	0	3	15	0	0	21	0	0	0	0	0	0	4	7	0	21	12	0	0	13
COc1cccc(-n2cnc3c(N)ncnc32)c1 [SKF-97416]	27	15	45	8	2	0	7	0	38	43	4	0	1	0	0	45	42	25	0	22
COc1cc2nccc(Nc3cccc(Oc4ccccc4)c3)c2cc1OC.Cl [GW284543]	8	12	35	0	8	14	0	11	10	0	5	0	1	19	0	0	17	0	0	0
CCS(=O)c1ccc(-c2coc3ccc(-c4nnc(C)o4)cc23)cc1 (stereo not drawn)	0	10	15	2	7	0	0	3	0	11	5	11	0	0	0	15	8	0	0	5
COc1cc2ncn(-c3cc(OCCCc4ccccc4)c(C(N)=O)s3)c2cc1OC [GSK205189]	3	0	0	0	12	4	0	8	0	0	0	0	19	0	0	0	0	0	0	0
COc1cccc(C2=C(Nc3cccc(C(=O)O)c3)C(=O)NC2=O)c1 [SB-390770]	9	11	34	16	0	7	3	18	5	0	12	0	16	8	0	14	41	7	0	11
O=C1NC(=O)C(c2ccccc2)=C1Nc1cccc(O)c1 [SB-390534]	26	7	19	0	0	1	0	0	0	9	0	0	0	0	8	0	8	0	1	3
CCc1nc(-c2cccc(C)c2)c(-c2ccncc2)s1	12	0	0	0	0	0	0	0	0	0	36	16	0	7	0	8	0	0	72	52
COc1ccc(-n2cnc3c(N)ncnc32)cc1 [SKF-97236]	10	0	27	0	0	0	11	19	0	0	0	10	0	0	0	34	15	0	0	21
CN(C)c1cc(-c2ccc3c(N)n[nH]c3c2)nc(N)n1 [GSK2219329]	9	3	0	0	3	1	3	0	15	32	7	0	0	1	12	16	92.5	0	0	0
CCn1c(-c2nonc2N)nc2ccccc21 [SB-693162/GW549034]	20	40	2	0	0	0	0	39	0	6	46	0	0	0	0	87	0	0	23	1
COc1cc2ncn(-c3cc(OCc4ccncc4Br)c(C(N)=O)s3)c2cc1OC [GW854278]	36	31	58	24	0	18	19	35	64	0	0	0	0	0	0	61	15	0	4	0
CCCNC(=O)Nc1ccc(Oc2ncnc3ccn(C)c23)cc1	30	13	34	0	0	13	0	3	0	0	0	8	13	0	3	33	1	0	2	15
